# Measurements published in PMC7862700, “An all-to-all approach to the identification of sequence-specific readers for epigenetic DNA modifications on cytosine”.
# How the values were obtained:
# Assay in all cases: DAPPL (digital affinity profiling via proximity ligation, sequencing); 10 mM Tris-HCl pH 7.5, 50 mM NaCl, 1 mM DTT, 4% glycerol, room temperature, 30 min; GST-TFs on glutathione beads, 16-mer random dsDNA library, 0.1% formaldehyde crosslink after washing; high values mean tight binding
# FLI1 = biological target: T1, FLI1 (Homo sapiens, UniProt Q01543 1-452); settings: protein: recombinant; tags: N-terminal GST; dsDNA, one strand shown
# T1 sequence: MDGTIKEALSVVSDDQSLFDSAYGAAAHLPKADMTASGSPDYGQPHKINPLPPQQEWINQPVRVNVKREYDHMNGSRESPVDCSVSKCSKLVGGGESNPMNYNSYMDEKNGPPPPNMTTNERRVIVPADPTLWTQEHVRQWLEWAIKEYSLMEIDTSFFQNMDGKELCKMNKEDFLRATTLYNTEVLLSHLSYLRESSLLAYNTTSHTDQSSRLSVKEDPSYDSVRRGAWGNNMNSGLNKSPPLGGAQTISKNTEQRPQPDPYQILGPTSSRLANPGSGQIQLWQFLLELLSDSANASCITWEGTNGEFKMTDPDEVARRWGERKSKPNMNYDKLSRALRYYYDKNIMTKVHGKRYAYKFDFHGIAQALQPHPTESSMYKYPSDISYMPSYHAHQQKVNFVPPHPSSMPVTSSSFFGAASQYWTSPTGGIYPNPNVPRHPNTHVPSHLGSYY
# How it was run: (§1)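 Human transcription factors were made in yeast as GST fusions, captured on glutathione beads and barcoded with DNA. With a tag-only sample included, the pool was incubated with 200 nmole of a random double-stranded 16-mer DNA library in Tris/NaCl/DTT/glycerol buffer at room temperature for 30 min, then crosslinked with 0.1% formaldehyde after washing, ligated by proximity, amplified and sequenced. For binding signal, each hexamer's read frequency for a factor is divided by its frequency for the tag-only sample.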
# ELK1 = biological target: T2, ELK1 (Homo sapiens, UniProt P19419 1-428); settings: protein: recombinant; tags: N-terminal GST; dsDNA, one strand shown
# T2 sequence: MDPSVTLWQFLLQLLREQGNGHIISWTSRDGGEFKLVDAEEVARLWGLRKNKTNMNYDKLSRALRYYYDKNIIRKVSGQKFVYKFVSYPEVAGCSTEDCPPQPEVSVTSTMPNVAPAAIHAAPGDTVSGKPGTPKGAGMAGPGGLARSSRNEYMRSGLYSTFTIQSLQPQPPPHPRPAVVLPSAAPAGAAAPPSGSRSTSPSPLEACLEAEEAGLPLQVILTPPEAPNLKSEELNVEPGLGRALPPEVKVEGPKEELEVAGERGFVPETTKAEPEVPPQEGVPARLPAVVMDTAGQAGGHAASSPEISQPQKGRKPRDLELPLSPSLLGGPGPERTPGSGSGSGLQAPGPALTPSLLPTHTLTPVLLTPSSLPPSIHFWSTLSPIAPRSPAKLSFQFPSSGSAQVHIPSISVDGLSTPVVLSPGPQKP
# How it was run: as §1
# GABPA = biological target: T3, GABPA (Homo sapiens, UniProt Q06546 1-454); settings: protein: recombinant; tags: N-terminal GST; dsDNA, one strand shown
# T3 sequence: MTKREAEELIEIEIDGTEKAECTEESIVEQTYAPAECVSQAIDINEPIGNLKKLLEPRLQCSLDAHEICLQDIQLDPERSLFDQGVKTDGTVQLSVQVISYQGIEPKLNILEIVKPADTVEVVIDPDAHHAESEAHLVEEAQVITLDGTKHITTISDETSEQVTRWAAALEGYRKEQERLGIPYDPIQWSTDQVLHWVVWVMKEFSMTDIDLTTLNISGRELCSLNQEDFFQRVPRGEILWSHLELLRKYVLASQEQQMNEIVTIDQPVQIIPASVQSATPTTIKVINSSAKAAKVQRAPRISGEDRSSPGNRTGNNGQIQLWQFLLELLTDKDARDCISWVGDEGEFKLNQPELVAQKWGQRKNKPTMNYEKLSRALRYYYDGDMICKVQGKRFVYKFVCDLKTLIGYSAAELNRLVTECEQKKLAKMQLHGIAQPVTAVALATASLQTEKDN
# How it was run: as §1
# ERG = biological target: T4, ERG (Homo sapiens, UniProt P11308 1-479); settings: protein: recombinant; tags: N-terminal GST; dsDNA, one strand shown
# T4 sequence: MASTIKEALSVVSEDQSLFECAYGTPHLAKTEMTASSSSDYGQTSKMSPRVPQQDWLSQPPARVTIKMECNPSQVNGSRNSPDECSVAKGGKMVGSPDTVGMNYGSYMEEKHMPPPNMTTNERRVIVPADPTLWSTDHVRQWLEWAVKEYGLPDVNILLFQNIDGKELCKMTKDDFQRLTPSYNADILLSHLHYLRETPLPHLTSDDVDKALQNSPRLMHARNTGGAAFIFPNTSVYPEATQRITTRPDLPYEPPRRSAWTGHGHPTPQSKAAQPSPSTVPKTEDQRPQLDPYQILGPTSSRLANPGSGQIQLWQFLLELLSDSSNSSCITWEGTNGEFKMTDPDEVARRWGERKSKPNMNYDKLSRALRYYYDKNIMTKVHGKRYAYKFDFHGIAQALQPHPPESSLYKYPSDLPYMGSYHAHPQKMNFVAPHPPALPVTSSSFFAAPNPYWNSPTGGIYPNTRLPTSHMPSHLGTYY
# How it was run: as §1
# ELF1 = ELF1 (Homo sapiens, UniProt P32519 1-619); settings: protein: recombinant; tags: N-terminal GST; dsDNA, one strand shown
# How it was run: as §1
# EHF = biological target: T5, EHF (Homo sapiens, UniProt Q9NZC4 1-300); settings: protein: recombinant; tags: N-terminal GST; dsDNA, one strand shown
# T5 sequence: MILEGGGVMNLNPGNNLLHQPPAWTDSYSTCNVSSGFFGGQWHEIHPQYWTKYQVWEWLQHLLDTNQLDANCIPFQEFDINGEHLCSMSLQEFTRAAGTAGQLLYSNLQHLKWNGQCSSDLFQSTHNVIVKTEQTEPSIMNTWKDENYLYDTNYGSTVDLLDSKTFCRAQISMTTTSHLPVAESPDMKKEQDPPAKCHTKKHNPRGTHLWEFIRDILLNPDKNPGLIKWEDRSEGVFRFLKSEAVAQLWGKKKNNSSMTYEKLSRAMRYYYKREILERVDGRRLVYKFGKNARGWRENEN
# How it was run: as §1
# SPI1 = SPI1 (Homo sapiens, UniProt P17947 1-270); settings: protein: recombinant; tags: N-terminal GST; dsDNA, one strand shown
# How it was run: as §1
# SPIB = SPIB (Homo sapiens, UniProt Q01892 1-262); settings: protein: recombinant; tags: N-terminal GST; dsDNA, one strand shown
# How it was run: as §1
# ELK3 = biological target: T6, ELK3 (Homo sapiens, UniProt P41970 1-407); settings: protein: recombinant; tags: N-terminal GST; dsDNA, one strand shown
# T6 sequence: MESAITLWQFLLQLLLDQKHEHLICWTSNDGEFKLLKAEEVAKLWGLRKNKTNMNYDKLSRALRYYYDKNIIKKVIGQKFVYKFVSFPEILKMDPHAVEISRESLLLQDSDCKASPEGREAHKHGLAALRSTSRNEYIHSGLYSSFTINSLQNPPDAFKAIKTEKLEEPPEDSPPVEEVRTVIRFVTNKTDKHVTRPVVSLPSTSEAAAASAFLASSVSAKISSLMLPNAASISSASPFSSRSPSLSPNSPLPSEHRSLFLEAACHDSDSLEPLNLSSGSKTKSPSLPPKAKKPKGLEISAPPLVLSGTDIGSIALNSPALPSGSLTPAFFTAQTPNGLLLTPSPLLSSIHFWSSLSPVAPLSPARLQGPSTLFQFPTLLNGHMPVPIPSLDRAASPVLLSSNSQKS
# How it was run: as §1
# FEV = biological target: T7, FEV (Homo sapiens, UniProt Q99581 1-238); settings: protein: recombinant; tags: N-terminal GST; dsDNA, one strand shown
# T7 sequence: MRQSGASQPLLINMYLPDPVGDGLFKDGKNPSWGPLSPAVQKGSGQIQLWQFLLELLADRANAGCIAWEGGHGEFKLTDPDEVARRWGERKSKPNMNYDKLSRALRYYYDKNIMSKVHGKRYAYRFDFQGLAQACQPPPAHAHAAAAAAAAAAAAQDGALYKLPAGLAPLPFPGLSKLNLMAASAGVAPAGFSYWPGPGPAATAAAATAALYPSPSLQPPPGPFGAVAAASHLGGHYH
# How it was run: as §1
# ETV5 = ETV5 (Homo sapiens, UniProt P41161 1-510); settings: protein: recombinant; tags: N-terminal GST; dsDNA, one strand shown
# How it was run: as §1
# HSF1 = HSF1 (Homo sapiens, UniProt Q00613 1-529); settings: protein: recombinant; tags: N-terminal GST; chain copies: 3; dsDNA, one strand shown
# How it was run: as §1
# SPIC = biological target: T8, SPIC (Homo sapiens, UniProt Q8N5J4 1-248); settings: protein: recombinant; tags: N-terminal GST; dsDNA, one strand shown
# T8 sequence: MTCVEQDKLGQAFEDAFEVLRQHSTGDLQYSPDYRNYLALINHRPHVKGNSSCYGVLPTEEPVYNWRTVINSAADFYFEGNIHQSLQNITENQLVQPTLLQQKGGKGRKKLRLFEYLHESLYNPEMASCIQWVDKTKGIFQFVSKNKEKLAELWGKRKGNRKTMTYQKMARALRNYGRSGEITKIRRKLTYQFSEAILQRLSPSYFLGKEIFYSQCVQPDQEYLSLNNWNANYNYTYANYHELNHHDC
# How it was run: as §1
# ELF4 = ELF4 (Homo sapiens, UniProt Q99607 1-663); settings: protein: recombinant; tags: N-terminal GST; dsDNA, one strand shown
# How it was run: as §1
# ELK4 = biological target: T9, ELK4 (Homo sapiens, UniProt P28324-2 1-405); settings: protein: recombinant; tags: N-terminal GST; dsDNA, one strand shown
# T9 sequence: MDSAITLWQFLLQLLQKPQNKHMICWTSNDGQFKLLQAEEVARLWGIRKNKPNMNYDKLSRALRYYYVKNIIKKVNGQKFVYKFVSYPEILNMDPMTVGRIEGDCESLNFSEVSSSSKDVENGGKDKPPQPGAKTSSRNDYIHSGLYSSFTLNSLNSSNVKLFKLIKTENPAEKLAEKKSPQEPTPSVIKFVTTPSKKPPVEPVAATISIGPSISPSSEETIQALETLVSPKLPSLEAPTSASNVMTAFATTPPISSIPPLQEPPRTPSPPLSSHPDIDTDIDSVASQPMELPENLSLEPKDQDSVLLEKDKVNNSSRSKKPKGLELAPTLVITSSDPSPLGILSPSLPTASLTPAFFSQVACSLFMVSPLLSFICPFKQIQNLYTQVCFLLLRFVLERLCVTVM
# How it was run: as §1
# ETV2 = biological target: T10, ETV2 (Homo sapiens, UniProt O00321 1-342); settings: protein: recombinant; tags: N-terminal GST; dsDNA, one strand shown
# T10 sequence: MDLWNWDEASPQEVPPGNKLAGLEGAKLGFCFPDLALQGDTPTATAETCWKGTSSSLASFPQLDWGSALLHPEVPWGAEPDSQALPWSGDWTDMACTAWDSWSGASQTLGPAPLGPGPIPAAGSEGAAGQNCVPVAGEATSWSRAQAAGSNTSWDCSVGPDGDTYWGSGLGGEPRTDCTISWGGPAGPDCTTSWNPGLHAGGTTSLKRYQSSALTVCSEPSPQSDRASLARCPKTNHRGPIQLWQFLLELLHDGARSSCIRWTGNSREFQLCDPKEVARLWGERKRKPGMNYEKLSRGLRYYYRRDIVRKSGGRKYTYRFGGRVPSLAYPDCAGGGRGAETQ
# How it was run: as §1
# ELF3 = biological target: T11, ELF3 (Homo sapiens, UniProt P78545 1-371); settings: protein: recombinant; tags: N-terminal GST; dsDNA, one strand shown
# T11 sequence: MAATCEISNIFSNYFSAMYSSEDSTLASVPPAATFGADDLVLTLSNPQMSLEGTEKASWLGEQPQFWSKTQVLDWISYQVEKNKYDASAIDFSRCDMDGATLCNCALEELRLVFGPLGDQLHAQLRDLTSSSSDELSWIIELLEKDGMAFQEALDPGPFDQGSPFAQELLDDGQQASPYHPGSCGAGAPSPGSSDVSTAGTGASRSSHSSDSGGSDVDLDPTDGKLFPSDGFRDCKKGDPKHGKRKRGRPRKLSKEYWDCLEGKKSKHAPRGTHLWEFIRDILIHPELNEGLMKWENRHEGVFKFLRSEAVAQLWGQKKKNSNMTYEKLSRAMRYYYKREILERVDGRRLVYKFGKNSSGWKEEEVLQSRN
# How it was run: as §1
# CRX = CRX (Homo sapiens, UniProt O43186 1-299); settings: protein: recombinant; tags: N-terminal GST; dsDNA, one strand shown
# How it was run: as §1
# ETV1 = ETV1 (Homo sapiens, UniProt P50549 1-477); settings: protein: recombinant; tags: N-terminal GST; dsDNA, one strand shown
# How it was run: as §1
# CRX, sequence (O43186 whole entry): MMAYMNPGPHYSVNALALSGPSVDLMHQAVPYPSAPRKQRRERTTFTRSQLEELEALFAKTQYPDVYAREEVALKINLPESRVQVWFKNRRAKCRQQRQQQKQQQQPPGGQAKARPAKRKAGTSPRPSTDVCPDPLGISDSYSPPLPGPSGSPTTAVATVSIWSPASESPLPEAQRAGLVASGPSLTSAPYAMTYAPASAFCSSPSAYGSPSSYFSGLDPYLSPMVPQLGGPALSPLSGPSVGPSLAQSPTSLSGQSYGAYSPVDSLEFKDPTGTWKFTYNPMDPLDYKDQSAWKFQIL
# SPIB, sequence (Q01892 whole entry): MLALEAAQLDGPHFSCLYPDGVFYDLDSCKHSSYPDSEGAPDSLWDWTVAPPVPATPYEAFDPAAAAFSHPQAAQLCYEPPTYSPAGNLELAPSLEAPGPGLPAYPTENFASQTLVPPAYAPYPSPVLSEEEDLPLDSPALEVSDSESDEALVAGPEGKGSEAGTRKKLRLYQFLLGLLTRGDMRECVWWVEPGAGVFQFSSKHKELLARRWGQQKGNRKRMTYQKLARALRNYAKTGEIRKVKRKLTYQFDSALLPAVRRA
# ELF4, sequence (Q99607 whole entry): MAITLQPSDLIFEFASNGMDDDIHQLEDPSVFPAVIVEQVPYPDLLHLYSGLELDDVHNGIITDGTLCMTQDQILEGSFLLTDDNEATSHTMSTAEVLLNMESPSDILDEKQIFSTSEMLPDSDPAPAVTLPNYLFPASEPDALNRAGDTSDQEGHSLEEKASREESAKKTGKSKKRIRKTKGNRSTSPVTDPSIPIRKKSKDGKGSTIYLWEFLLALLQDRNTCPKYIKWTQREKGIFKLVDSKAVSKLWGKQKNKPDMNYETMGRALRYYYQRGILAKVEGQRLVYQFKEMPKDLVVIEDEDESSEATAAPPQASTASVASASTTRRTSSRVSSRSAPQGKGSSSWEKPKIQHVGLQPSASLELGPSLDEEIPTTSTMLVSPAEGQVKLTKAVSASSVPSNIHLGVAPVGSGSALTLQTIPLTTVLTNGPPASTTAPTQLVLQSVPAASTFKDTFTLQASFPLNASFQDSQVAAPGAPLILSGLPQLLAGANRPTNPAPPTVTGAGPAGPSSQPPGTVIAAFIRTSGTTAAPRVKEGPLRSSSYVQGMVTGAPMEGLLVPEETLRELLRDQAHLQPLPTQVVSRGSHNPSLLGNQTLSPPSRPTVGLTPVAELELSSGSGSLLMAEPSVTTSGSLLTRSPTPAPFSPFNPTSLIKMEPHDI
# ETV5, sequence (P41161 whole entry): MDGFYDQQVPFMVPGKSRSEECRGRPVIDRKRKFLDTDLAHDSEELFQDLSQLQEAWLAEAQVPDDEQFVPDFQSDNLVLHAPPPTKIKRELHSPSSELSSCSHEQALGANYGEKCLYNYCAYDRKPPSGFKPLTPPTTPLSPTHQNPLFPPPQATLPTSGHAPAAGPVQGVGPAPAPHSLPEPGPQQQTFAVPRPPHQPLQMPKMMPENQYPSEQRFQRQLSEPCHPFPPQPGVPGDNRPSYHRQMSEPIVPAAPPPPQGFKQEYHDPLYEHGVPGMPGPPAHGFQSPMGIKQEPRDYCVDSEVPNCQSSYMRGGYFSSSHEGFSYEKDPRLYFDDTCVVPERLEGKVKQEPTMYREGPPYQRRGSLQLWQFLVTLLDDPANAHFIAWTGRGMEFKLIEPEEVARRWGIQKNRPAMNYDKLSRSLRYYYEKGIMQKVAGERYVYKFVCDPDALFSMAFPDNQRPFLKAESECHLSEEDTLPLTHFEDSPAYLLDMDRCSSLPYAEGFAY
# ELF1, sequence (P32519 whole entry): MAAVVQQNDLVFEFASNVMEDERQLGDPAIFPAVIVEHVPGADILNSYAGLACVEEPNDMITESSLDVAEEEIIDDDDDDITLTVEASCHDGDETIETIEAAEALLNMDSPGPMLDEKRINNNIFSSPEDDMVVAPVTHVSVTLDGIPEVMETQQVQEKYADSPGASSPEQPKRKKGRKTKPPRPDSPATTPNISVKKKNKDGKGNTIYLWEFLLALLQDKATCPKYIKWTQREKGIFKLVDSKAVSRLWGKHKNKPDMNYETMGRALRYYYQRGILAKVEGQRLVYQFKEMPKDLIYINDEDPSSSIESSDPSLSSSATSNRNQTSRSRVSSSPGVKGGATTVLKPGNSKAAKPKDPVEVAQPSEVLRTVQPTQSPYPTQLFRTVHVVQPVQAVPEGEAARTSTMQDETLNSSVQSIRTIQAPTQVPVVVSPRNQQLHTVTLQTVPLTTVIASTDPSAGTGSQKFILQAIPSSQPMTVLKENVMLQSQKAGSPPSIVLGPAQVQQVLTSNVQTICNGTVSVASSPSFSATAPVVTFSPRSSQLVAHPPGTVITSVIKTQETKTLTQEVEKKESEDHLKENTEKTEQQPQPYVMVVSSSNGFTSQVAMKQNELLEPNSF
# ETV1, sequence (P50549 whole entry): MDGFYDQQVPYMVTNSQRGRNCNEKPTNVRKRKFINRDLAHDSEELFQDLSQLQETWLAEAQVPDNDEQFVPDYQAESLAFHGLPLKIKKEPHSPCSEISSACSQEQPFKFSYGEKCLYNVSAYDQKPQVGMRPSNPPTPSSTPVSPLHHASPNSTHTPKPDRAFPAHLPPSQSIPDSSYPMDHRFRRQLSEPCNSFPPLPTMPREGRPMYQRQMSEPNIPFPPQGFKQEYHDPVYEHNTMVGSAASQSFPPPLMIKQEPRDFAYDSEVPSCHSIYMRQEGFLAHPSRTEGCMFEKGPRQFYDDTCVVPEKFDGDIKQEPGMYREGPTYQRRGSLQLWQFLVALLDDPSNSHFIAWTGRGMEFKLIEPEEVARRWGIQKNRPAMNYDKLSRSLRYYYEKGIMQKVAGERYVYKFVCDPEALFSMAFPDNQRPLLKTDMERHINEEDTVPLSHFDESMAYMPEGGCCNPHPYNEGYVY
# HSF1, sequence (Q00613 whole entry): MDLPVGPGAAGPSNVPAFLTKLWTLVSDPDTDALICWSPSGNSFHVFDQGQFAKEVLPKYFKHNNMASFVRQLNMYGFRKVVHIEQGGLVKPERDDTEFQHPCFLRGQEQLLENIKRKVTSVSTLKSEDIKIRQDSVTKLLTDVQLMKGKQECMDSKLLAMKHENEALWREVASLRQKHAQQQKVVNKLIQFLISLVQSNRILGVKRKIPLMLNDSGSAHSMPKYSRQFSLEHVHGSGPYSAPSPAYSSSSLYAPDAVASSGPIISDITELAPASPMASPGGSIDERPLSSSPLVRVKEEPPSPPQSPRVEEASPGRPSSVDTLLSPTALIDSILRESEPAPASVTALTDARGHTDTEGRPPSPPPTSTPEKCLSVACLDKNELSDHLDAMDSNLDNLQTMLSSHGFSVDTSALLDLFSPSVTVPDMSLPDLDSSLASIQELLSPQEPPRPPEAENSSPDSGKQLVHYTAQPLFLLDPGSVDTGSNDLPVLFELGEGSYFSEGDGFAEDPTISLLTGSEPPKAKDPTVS
sequence,measurement,setting,value
TGGCAA,binding signal,FLI1,"1.23 fold enrichment (6-mer frequency, TF over GST control)"
same,binding signal,ELK1,"1.21 fold enrichment (6-mer frequency, TF over GST control)"
same,binding signal,GABPA,"1.22 fold enrichment (6-mer frequency, TF over GST control)"
same,binding signal,ERG,"1.15 fold enrichment (6-mer frequency, TF over GST control)"
same,binding signal,ELF1,"1.2 fold enrichment (6-mer frequency, TF over GST control)"
same,binding signal,EHF,"1.16 fold enrichment (6-mer frequency, TF over GST control)"
same,binding signal,SPI1,"1.2 fold enrichment (6-mer frequency, TF over GST control)"
same,binding signal,SPIB,"1.32 fold enrichment (6-mer frequency, TF over GST control)"
same,binding signal,ELK3,"1.11 fold enrichment (6-mer frequency, TF over GST control)"
same,binding signal,FEV,"1.17 fold enrichment (6-mer frequency, TF over GST control)"
same,binding signal,ETV5,"1.18 fold enrichment (6-mer frequency, TF over GST control)"
same,binding signal,HSF1,"1.18 fold enrichment (6-mer frequency, TF over GST control)"
same,binding signal,SPIC,"1.13 fold enrichment (6-mer frequency, TF over GST control)"
same,binding signal,ELF4,"1.21 fold enrichment (6-mer frequency, TF over GST control)"
same,binding signal,ELK4,"1.19 fold enrichment (6-mer frequency, TF over GST control)"
same,binding signal,ETV2,"1.11 fold enrichment (6-mer frequency, TF over GST control)"
same,binding signal,ELF3,"1.03 fold enrichment (6-mer frequency, TF over GST control)"
same,binding signal,CRX,"1.07 fold enrichment (6-mer frequency, TF over GST control)"
same,binding signal,ETV1,"1.16 fold enrichment (6-mer frequency, TF over GST control)"
